Test results taken from the supplement of paper PMC10849652.
About 7,900 targets were measured; listed, in parts, are those with a hit and a random draw of the rest. About 0.6% of all pairs of compound and target were hits.

Columns and labels:
Assay in all cases: log2 fold change, soluble protein after heating vs DMSO (PISA); higher = thermal stabilisation; K562 cells, 10 uM, 30 min; active = over 0.2 and 3.5 SD of the protein, either way, in both replicates (recomputed)
[1] = compound: C1=CC=C(C=C1)[C@H](COC2=CC3=C(C=C2)NC(=O)N3)NC(=O)C4=CC=CN(C4=O)CC5=CC(=C(C=C5)F)F
In short: (§1)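 Soluble protein was defined as the supernatant after 21,000xg for 90 min. It came from K562 cells at 2×10^6 cells/mL given 10 μM compound for 30 min, heated in aliquots for 3 min across 48°C-58°C, pooled, and extracted in PBS with 0.5% NP-40 at 4°C, and was quantified by TMTpro 16plex LC-MS/MS with equalised channel sums. Thermal stability against control samples, from duplicates, is reported as log2 fold change.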

[2] = compound: CC1=C(SC2=C1C(=N[C@H](C3=NN=C(N32)C)CC(=O)N)C4=CC=C(C=C4)Cl)C
In short: as §1

[3] = compound: CC1=C2C(=CC=C1)N=C(N(C2=O)C3=CC=CC=C3C)CN4C=NC5=C(N=CN=C54)N
In short: as §1

[4] = compound: Cc1sc2c(c1C)C(c1ccc(Cl)cc1)=N[C@@H](CC(=O)OC(C)(C)C)c1nnc(C)n1-2
In short: as §1

[5] = compound: c1ccc([C@@H]2C[C@H]2NC2CCNCC2)cc1
In short: as §1

Measured: log2 fold change

UCHL5 isoform 3 (UniProt Q9Y5K5)
Sequence of UniProt Q9Y5K5 (Q9Y5K5 whole entry, looked up): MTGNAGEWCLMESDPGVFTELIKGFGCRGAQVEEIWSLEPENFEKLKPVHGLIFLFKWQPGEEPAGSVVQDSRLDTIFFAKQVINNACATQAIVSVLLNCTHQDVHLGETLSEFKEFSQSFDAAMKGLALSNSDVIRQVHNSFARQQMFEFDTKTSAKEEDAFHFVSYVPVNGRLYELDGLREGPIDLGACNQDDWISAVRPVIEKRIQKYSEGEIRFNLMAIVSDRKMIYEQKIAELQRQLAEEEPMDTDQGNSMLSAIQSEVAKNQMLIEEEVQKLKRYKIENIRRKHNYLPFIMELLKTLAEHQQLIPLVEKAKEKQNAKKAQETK
inactive: [1] 0.021 | [2] 0.232 | [3] -0.123 | [4] 0.069 | [5] 0.167

TMEM161B (UniProt Q8NDZ6)
Sequence of UniProt Q8NDZ6 (Q8NDZ6 whole entry, looked up): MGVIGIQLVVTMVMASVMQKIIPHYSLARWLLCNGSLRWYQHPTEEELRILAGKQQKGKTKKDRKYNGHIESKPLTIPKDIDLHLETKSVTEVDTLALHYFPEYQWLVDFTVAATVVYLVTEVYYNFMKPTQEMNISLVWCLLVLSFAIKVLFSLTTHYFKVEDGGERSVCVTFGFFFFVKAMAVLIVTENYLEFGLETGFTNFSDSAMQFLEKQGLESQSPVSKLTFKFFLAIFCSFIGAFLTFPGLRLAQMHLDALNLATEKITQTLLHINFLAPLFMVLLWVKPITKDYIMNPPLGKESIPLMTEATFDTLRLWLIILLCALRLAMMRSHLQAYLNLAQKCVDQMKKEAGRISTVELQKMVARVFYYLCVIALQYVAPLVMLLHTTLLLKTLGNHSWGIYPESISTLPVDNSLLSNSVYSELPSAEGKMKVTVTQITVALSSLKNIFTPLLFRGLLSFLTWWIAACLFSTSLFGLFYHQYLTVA
inactive: [1] -0.076 | [2] 0.13 | [3] 0.018 | [4] 0.092 | [5] 0.08

XPNPEP1 isoform 3 (UniProt Q9NQW7)
Sequence of UniProt Q9NQW7 (Q9NQW7 whole entry, looked up): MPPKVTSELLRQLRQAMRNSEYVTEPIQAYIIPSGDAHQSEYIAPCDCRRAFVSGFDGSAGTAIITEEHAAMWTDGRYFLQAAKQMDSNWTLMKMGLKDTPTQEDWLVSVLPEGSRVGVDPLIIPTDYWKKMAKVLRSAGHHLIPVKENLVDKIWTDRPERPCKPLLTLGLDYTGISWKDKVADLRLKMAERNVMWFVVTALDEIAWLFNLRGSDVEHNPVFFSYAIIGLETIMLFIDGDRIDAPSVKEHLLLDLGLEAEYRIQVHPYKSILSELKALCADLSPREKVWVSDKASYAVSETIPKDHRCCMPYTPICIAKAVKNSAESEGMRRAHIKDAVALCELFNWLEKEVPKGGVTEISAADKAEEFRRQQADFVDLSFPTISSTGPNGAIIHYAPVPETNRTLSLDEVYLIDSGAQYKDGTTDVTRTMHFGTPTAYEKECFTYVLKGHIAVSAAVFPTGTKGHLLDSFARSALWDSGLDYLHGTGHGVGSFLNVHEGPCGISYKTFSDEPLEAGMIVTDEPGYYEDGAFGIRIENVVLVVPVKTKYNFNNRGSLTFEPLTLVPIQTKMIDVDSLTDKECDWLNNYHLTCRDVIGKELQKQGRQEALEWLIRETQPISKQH
inactive: [1] -0.017 | [2] 0.081 | [3] 0.021 | [4] 0.002 | [5] -0.029

WAPL isoform 3 (UniProt Q7Z5K2)
inactive: [1] -0.116 | [2] 0.021 | [3] 0.138 | [4] -0.08 | [5] 0.095

TUT4 (UniProt Q5TAX3)
Sequence of UniProt Q5TAX3 (Q5TAX3 whole entry, looked up): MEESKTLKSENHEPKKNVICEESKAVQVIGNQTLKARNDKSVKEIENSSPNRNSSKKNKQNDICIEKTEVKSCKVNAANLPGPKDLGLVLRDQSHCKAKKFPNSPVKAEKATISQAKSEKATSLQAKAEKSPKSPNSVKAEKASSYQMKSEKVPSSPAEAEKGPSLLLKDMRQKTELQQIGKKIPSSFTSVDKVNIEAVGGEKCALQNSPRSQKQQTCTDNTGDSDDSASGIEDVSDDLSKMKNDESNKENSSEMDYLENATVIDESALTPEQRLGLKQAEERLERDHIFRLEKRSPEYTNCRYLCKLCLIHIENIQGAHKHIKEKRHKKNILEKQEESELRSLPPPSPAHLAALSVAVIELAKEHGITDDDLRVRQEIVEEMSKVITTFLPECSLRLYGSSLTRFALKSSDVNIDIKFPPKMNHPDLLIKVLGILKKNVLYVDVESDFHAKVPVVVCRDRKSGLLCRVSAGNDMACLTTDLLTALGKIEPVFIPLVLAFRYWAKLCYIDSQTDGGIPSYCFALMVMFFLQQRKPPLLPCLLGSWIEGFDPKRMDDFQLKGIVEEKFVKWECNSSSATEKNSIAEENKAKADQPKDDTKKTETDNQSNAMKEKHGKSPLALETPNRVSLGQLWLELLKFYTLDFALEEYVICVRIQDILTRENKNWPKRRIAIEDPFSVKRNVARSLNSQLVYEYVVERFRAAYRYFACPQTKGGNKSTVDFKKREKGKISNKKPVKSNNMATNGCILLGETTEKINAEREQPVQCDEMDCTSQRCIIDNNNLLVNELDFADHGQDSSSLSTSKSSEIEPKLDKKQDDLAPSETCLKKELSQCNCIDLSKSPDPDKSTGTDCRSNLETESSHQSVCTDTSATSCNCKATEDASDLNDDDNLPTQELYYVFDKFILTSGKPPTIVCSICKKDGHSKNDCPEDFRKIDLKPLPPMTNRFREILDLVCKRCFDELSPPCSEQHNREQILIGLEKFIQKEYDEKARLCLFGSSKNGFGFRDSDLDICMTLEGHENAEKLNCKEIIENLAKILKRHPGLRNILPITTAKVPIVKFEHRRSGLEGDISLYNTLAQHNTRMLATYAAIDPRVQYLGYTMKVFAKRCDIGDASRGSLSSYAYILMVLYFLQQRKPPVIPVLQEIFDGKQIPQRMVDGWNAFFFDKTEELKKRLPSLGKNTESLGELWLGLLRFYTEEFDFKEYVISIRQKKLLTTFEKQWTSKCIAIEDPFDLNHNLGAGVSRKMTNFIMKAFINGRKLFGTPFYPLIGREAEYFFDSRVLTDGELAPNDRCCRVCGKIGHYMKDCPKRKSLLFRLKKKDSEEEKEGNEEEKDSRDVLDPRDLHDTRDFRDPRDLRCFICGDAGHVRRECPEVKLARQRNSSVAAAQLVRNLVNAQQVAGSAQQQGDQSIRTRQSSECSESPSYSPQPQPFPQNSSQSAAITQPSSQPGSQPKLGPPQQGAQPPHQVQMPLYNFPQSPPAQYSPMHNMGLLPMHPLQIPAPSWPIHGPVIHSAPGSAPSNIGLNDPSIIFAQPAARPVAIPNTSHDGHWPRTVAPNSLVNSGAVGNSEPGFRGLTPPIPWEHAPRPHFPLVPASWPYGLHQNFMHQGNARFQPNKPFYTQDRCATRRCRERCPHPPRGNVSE
inactive: [1] -0.029 | [2] -0.181 | [3] 0.214 | [4] -0.052 | [5] 0.153

U2AF2 (UniProt P26368)
inactive: [1] -0.004 | [2] 0.057 | [3] 0.045 | [4] 0.044 | [5] 0.005

UBE2J2 isoform 3 (UniProt Q8N2K1)
Sequence of UniProt Q8N2K1 (Q8N2K1 whole entry, looked up): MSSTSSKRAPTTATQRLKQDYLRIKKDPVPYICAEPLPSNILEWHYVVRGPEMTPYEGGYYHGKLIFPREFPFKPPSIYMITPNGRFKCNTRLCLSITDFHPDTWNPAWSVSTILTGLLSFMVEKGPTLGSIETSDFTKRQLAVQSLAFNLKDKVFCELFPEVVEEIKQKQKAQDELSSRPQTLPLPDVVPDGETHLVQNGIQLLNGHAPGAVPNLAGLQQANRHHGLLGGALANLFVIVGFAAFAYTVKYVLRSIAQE
inactive: [1] 0.003 | [2] 0.078 | [3] -0.106 | [4] -0.014 | [5] -0.144

UCHL5 (UniProt Q9Y5K5)
inactive: [1] -0.048 | [2] 0.004 | [3] 0.043 | [4] 0.027 | [5] 0.004

VPS33A (UniProt Q96AX1)
Sequence of UniProt Q96AX1 (Q96AX1 whole entry, looked up): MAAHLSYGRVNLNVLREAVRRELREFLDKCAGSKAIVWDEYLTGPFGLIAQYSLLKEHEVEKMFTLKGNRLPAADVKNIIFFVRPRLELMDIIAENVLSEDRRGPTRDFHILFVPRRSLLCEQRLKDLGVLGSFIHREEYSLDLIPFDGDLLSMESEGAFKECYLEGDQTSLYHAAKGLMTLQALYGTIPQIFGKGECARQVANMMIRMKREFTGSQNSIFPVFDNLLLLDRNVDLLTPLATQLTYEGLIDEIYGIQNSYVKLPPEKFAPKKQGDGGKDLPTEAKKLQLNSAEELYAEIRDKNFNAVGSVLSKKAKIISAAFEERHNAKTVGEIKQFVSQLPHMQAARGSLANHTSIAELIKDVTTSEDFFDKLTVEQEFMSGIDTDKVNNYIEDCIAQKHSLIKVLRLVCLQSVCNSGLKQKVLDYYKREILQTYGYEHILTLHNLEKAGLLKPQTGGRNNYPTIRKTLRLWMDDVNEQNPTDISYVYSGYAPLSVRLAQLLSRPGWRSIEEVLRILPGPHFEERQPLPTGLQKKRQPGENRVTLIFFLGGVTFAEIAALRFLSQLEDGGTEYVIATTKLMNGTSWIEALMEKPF
inactive: [1] -0.039 | [2] 0.053 | [3] 0.147 | [4] 0.059 | [5] -0.041

VPS37A (UniProt Q8NEZ2)
Sequence of UniProt Q8NEZ2 (Q8NEZ2 whole entry, looked up): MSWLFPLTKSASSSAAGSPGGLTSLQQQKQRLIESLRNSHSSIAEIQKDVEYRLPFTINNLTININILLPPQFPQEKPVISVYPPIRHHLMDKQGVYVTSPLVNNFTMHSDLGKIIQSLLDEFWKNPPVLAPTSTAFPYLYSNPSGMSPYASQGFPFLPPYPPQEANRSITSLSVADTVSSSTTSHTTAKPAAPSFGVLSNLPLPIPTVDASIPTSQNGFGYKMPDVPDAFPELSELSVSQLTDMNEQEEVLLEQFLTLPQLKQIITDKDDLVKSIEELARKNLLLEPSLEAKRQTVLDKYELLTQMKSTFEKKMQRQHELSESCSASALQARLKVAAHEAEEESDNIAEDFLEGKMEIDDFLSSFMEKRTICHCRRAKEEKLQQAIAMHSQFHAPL
inactive: [1] -0.076 | [2] 0.088 | [3] 0.126 | [4] 0.007 | [5] 0.036

TMEM9B (UniProt Q9NQ34)
inactive: [1] 0.043 | [2] 0.074 | [3] 0.093 | [4] -0.041 | [5] -0.011

UNC119B (UniProt A6NIH7)
Sequence of UniProt A6NIH7 (A6NIH7 whole entry, looked up): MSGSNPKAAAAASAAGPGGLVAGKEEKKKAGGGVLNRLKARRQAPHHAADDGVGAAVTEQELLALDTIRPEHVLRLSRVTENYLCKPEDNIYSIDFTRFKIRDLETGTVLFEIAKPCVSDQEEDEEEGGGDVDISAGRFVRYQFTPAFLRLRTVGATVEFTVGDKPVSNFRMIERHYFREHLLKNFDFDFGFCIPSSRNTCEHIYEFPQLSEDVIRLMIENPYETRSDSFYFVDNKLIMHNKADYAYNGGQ
inactive: [1] -0.093 | [2] -0.013 | [3] 0.094 | [4] -0.016 | [5] -0.009

WDR47 (UniProt O94967)
inactive: [1] 0.019 | [2] 0.004 | [3] -0.042 | [4] -0.031 | [5] 0.078

WASHC2A (UniProt Q641Q2)
inactive: [1] -0.006 | [2] -0.041 | [3] -0.017 | [4] 0.069 | [5] 0.033

TRABD (UniProt Q9H4I3)
Sequence of UniProt Q9H4I3 (Q9H4I3 whole entry, looked up): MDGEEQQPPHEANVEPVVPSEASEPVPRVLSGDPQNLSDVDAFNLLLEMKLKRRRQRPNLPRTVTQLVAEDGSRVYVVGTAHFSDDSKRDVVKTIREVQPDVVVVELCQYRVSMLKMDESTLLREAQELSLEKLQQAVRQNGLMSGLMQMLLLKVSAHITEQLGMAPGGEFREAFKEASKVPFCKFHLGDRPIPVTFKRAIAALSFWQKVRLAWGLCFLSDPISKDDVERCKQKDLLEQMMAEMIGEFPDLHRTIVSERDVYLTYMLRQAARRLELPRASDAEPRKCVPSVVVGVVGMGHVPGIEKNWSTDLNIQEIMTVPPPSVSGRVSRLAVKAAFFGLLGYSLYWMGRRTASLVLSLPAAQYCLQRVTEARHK
inactive: [1] 0.005 | [2] -0.034 | [3] -0.054 | [4] 0.027 | [5] -0.054

XPO5 (UniProt Q9HAV4)
inactive: [1] -0.037 | [2] 0.042 | [3] 0.02 | [4] -0.024 | [5] -0.01

WDR41 (UniProt Q9HAD4)
inactive: [1] -0.045 | [2] -0.08 | [3] -0.033 | [4] -0.03 | [5] 0.055
